Molecules are shown by their SMILES. Values without a mark were called inactive. Inconclusive results are not listed. The source made the active and inactive calls. Unless noted, calls come from the whole dose curve.

Experiment [1] can be described thus: Nuclear factor erythroid 2-related factor 2/antioxidant responsive element (Nrf2/ARE) small molecule agonists: qHTS cell viability counter screen in human keratinocytes (AID 1919968; active = well fitted curve in the direction sought with a large enough effect in the repeat runs; an effect the other way counts as inactive or inconclusive; note: nearly all actives have a fitted effect of over 55% in size). Summed up: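 CellTiter-Fluor fluorescence, read 1 h after reagent, gave viability in the same wells as the ARE-luciferase assay. KeratinoSens cells (1,500/well) had 23 h compound exposure at 37 C/5% CO2 following 5 h plating.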

Experiment [2] is described as follows: Nuclear factor erythroid 2-related factor 2/antioxidant responsive element (Nrf2/ARE) small molecule agonists: luciferase reporter gene qHTS assay in human keratinocytes (AID 1919969). Note: nearly all actives have a fitted effect of over 35% in size. Note: potency is the fitted concentration of half-maximal effect.
In experiment [3] the target is Gonadotropin-releasing hormone receptor (Homo sapiens) (UniProt P30968). Nature of the experiment: Human gonadotropin-releasing hormone receptor (GnRHR) small molecule agonists, calcium flux assay in GnRHR-HEK293 cells (AID 1920063). Note: nearly all actives have a fitted effect of over 35% in size. Summed up:
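Agonist mode: compounds at 15 concentrations, in triplicate, went onto calcium dye-loaded GnRHR-HEK293 cells. Intracellular calcium was then followed as 480/540 nm fluorescence at 1 s intervals over 3 min.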
For orientation: Calcium assays in cells follow changes in intracellular calcium, usually with a dye or a luminescent sensor.

In experiment [4] the target is KiSS-1 receptor (Homo sapiens) (UniProt Q969F8). Nature of the experiment: Human kisspeptin (KISS1R) small molecule agonists, calcium flux assay in KISS1R-HEK293 cells (AID 1920064; active = well fitted curve in the direction sought with a large enough effect in the repeat runs; an effect the other way counts as inactive or inconclusive). An outline of the steps:
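Agonist mode: intracellular calcium rise tracked at 1 s intervals over 3 min (480/540 nm) immediately after compound addition to dye-loaded KISS1R-HEK293 stable cells. Each compound tested at 15 concentrations in triplicate.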

A short description of experiment [5]: G protein-coupled receptor (GPCR) small molecule agonists, calcium flux assay: HEK293 wild type cell line counter screen (AID 1920065). An outline of the steps:
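Calcium flux counter screen: compound added in agonist mode at 15 concentrations in triplicate to dye-loaded parental HEK293 cells. Fluorescence (480/540) read kinetically for 3 min; ATP served as positive control.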

The nature of experiment [6]: p53 small molecule agonists, cell-based qHTS assay with human liver microsomes (AID 1963577).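 Note: p53 response element beta-lactamase reporter cells with liver microsomes plus NADPH.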 An outline of the steps: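 Metabolically competent format: test substances, human liver microsomes and NADPH (both 0.5 mg/mL final) incubated with p53RE-bla cells 16 h at 37 C. Beta-lactamase reporter signal then quantified by fluorescence.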
A short description of experiment [7]: p53 small molecule agonists, cell-based qHTS assay with rat liver microsomes (AID 1963578). An outline of the steps:
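Each plate received p53RE-bla cells, then compound, then rat liver microsomes and NADPH (both 0.5 mg/mL final). Plates were held 16 h at 37 C, and beta-lactamase activity was detected with LiveBLAzer over 2 h.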

Experiment [8] is described as follows: p53 small molecule agonists, cell-based qHTS assay with human liver microsomes: qHTS cell viability counter screen (AID 1963579). Note: nearly all actives have a fitted effect of over 45% in size. An outline of the steps:
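Tox21 library compounds, delivered from DMSO stocks, were tested on p53RE-bla cells together with 0.5 mg/mL human liver microsomes and 0.5 mg/mL NADPH (final) over 16 h at 37 C; CellTiter-Glo luminescence served as the cytotoxicity measure.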
On the technique in general: Quantitative high-throughput screening tests each substance at several concentrations.

A short description of experiment [9]: p53 small molecule agonists, cell-based qHTS assay with rat liver microsomes: qHTS cell viability counter screen (AID 1963580). Note: nearly all actives have a fitted effect of over 45% in size. An outline of the steps: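 Counter screen for cytotoxicity under metabolic activation: rat liver microsomes and NADPH, 0.5 mg/mL final each, added with compounds to p53RE-bla HCT-116 cells; 16 h at 37 C, then ATP luminescence read.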

Experiment [10] can be described thus: p53 small molecule agonists, cell-based qHTS assay: qHTS cell viability counter screen (AID 1963581). Note: nearly all actives have a fitted effect of over 45% in size. Summed up:
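Counter screen read by CellTiter-Glo luminescence (ATP content, 30 min at room temperature), run in the same wells as the beta-lactamase reporter read. HCT-116 p53RE-bla cells saw compounds for 16 h at 37 C.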

Experiment [11] in a line: p53 small molecule agonists, cell-based qHTS assay (AID 1963582; active = well fitted activation curve with a large enough effect in the signal ratio in the repeat runs, not every such curve was filed as active; the % refers to the signal ratio). Summed up: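 Read-out is beta-lactamase FRET fluorescence after 2 h at room temperature with LiveBLAzer B/G substrate. p53 response element-bla cells were treated 16 h at 37 C with compounds in DMSO, added 5 h after seeding.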
Experiment [12] deals with 5-hydroxytryptamine receptor 2A (Homo sapiens) (UniProt P28223). Briefly: 5-hydroxytryptamine receptor 2A (HTR2A) small molecule agonists, cell-based qHTS assay (AID 1963587). Note: nearly all actives have a fitted effect of over 30% in size. An outline of the steps:
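HTR2A-CHO cells, plated 18 h at 37 C/5% CO2, dye-loaded 1 h at 37 C; compounds in DMSO added by pin tool (agonist mode). Intracellular calcium flux read as kinetic fluorescence on FDSS over 2 min at 1 s intervals.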

For experiment [13], the target named is Muscarinic acetylcholine receptor M1 (Homo sapiens) (UniProt P11229). Briefly: Cholinergic receptor muscarinic 1 (CHRM1) small molecule antagonists, cell-based qHTS assay (AID 1963588). Note: nearly all actives have a fitted effect of over 40% in size. Summed up: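 Compounds were tested at 15 concentrations in three independent runs. Dye-loaded CHRM1-CHO cells were exposed 5 min at room temperature before stimulation by acetylcholine added at 50nM. Intracellular calcium was read kinetically on FDSS for 3 min.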

The target is the same in experiment [14]. Nature of the experiment: Cholinergic receptor muscarinic 1 (CHRM1) small molecule agonists, cell-based qHTS assay (AID 1963589). Note: nearly all actives have a fitted effect of over 35% in size. An outline of the steps: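 Agonist-mode calcium-flux screen: compounds at 15 concentrations, three independent runs, were pin-transferred onto dye-loaded human CHRM1-CHO cells. Fluorescence was then recorded kinetically every second over minutes.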

Experiment [15] in a line: cAMP Responsive Elements (CRE) small molecule agonists, cell-based qHTS assay (AID 1963590). An outline of the steps: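 Agonist mode: compound added to CRE-bla HEK 293T cells (2,000/well, 18 h after plating) for 3 h at 37 C/5% CO2. Reporter activity detected via FRET beta-lactamase substrate, 2 h room-temperature loading.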
A short description of experiment [16]: cAMP Responsive Elements (CRE) small molecule antagonists, cell-based qHTS assay (AID 1963591; active = well fitted inhibition curve with a large enough effect in the signal ratio in the repeat runs, not every such curve was filed as active; the % refers to the signal ratio). Summed up:
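Antagonist mode: compounds are added alongside the adenylyl cyclase activator NKH477 (0.25 uM final) to CRE-bla HEK293T cells for 3 h. LiveBLAzer FRET substrate, 2 h at room temperature, reports bla expression.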

In experiment [17] the target is Beta-2 adrenergic receptor (Homo sapiens) (UniProt P07550). Nature of the experiment: Adrenergic beta2 receptor (ADRB2) small molecule antagonists, cell-based qHTS assay (AID 1963592). Note: series mostly up to about 92 µM; nearly all actives have a fitted effect of over 50% in size. Summed up:
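Assay format: CHO-ADRB2 cells, 18-20hr seeding at 37C/5% CO2, then compound plus 1nM isoproterenol agonist mix for 0.5hr RT. Homogeneous time-resolved fluorescence cAMP detection after 1hr, expressed as 665/615 nm ratio.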

The target is the same in experiment [18]. Briefly: Adrenergic beta2 receptor (ADRB2) small molecule agonists, cell-based qHTS assay (AID 1963593).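 Note: CHO cells stably overexpressing human ADRB2.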 Summed up: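 CHO cells stably over-expressing ADRB2 were plated overnight at 37C, then dosed with compounds plus a stimulation mix containing 100uM IBMX and 25uM Ro-20-1724 for 0.5hr at room temperature. cAMP was measured by HTRF competition, 1hr.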

Experiment [19] deals with D(2) dopamine receptor (Homo sapiens) (UniProt P14416). Briefly: Dopamine D2 receptor (DRD2) small molecule agonists, cell-based qHTS assay (AID 1963594). Note: nearly all actives have a fitted effect of over 35% in size. Summed up:
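HEK293 cells stably expressing DRD2 were cultured 24 h at 37 C, then given Ro20-1724 (0.1 mM final) and compounds for 10 min at room temperature. NKH477 (200nM) was then added for 30 min. cAMP was read by HTRF.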

For experiment [20] the target is unchanged. Nature of the experiment: Dopamine D2 receptor (DRD2) small molecule antagonists, cell-based qHTS assay (AID 1963595; active = well fitted inhibition curve with a large enough effect in the signal ratio in the repeat runs, with a control signal flat; the % refers to the signal ratio). Summed up: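 HEK293 cells stably expressing DRD2 were preincubated with 0.1 mM Ro20-1724, then with compound for 10 min at room temperature. Cells were stimulated with 200 nM NKH477 plus 12 nM quinpirole for 30 min, and cAMP was read by HTRF.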

Sequence of Gonadotropin-releasing hormone receptor (Homo sapiens) (P30968 whole entry, looked up): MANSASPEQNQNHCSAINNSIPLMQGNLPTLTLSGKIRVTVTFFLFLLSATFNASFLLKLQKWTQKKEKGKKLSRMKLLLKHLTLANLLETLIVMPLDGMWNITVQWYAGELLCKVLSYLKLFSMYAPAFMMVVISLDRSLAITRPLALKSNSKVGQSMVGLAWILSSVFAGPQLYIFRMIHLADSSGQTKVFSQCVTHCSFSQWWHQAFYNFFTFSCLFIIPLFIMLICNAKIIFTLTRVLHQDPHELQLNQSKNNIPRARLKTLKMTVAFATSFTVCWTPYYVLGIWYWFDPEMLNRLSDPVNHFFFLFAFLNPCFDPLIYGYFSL
Sequence of KiSS-1 receptor (Homo sapiens) (Q969F8 whole entry, looked up): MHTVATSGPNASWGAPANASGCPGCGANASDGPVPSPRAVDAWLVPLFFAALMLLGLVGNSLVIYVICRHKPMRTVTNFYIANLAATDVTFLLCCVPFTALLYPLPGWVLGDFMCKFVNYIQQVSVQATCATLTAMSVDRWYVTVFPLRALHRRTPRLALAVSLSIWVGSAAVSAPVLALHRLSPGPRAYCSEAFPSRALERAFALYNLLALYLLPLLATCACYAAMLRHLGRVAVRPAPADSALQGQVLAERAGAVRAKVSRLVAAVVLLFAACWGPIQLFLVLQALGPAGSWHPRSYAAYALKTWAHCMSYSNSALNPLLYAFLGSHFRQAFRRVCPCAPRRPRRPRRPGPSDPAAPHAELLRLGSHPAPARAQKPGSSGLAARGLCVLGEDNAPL
Sequence of D(2) dopamine receptor (Homo sapiens) (P14416 whole entry, looked up): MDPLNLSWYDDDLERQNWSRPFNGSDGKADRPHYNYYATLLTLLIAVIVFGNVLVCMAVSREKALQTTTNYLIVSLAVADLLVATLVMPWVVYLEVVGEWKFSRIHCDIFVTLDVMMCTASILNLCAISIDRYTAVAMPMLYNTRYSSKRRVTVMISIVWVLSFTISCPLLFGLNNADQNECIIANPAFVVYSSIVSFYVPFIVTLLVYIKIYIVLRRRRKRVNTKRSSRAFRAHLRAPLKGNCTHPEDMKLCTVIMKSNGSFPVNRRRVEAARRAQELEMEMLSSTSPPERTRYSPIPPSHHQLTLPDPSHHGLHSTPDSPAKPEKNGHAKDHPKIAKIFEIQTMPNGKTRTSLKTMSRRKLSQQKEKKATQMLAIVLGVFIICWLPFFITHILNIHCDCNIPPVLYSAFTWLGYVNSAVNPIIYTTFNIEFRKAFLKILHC
Sequence of Muscarinic acetylcholine receptor M1 (Homo sapiens) (P11229 whole entry, looked up): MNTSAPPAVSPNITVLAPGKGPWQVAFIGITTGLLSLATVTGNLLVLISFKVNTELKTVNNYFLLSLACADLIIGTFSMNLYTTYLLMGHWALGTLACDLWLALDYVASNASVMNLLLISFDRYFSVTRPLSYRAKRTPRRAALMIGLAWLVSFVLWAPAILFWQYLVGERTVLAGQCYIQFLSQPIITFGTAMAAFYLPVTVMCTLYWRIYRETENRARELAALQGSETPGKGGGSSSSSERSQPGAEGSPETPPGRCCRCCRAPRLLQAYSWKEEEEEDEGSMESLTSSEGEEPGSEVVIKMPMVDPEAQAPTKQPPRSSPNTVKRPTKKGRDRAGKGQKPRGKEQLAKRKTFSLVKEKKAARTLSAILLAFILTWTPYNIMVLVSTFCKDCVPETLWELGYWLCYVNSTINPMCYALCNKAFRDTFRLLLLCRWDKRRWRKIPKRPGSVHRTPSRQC
Sequence of Beta-2 adrenergic receptor (Homo sapiens) (P07550 whole entry, looked up): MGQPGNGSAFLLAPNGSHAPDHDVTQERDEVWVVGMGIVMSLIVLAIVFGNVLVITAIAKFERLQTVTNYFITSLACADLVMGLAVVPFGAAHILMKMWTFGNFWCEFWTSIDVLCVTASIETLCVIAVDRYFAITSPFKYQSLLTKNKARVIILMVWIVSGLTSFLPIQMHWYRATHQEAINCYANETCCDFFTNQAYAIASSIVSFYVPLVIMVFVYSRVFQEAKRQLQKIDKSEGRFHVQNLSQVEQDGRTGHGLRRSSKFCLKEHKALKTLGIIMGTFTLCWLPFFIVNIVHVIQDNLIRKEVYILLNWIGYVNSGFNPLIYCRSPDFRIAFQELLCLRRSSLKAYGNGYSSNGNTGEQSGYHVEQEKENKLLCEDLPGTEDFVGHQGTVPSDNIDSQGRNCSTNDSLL
Sequence of 5-hydroxytryptamine receptor 2A (Homo sapiens) (P28223 whole entry, looked up): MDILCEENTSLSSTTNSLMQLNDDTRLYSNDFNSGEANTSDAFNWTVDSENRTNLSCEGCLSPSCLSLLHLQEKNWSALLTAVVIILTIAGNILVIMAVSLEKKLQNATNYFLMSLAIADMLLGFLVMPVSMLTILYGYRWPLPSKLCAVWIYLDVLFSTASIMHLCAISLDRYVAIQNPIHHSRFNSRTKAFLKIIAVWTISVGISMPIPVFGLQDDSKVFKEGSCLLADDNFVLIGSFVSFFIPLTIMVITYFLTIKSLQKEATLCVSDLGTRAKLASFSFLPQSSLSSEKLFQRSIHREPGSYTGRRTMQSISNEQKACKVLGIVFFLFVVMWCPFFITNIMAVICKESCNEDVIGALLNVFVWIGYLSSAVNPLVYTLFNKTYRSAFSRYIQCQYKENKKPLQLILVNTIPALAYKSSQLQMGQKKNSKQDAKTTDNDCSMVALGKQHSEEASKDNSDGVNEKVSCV

With `O[C@@H]1CO[C@H]2[C@@H]1OC[C@@H]2O`, the Potency entry in experiment [1], in [2], in experiment [3], in [6], in [7] and in experiment [8] was “inactive” in each case. Moreover, the Potency entry in experiment [9], in experiment [10], in experiment [11], in experiment [12], in experiment [13] and in [14] was “inactive” each time. Moreover, the Potency result in experiment [15], in experiment [16], in [17], in experiment [18], in experiment [19] and in [20] was “inactive” throughout. Also, the result in experiment [4] and in [5] was inactive.

Regarding `CC1CCCCC1`, the Potency entry in [1], in experiment [2], in [3], in [6], in [7] and in experiment [8] was “inactive” throughout. For the same compound, the Potency result in experiment [9], in experiment [10], in experiment [11], in experiment [14], in experiment [15] and in experiment [16] was “inactive” each time. In addition, the Potency result in experiment [19] and in experiment [20] was “inactive” throughout. Moreover, the result in experiment [4] and in [5] was inactive.

Consider `Cl[Si](Cl)(c1ccccc1)c1ccccc1`, for which the Potency entry in experiment [1], in experiment [2], in [3], in [6], in experiment [7] and in experiment [8] was “inactive” each time. The Potency result in experiment [9], in experiment [10], in [11], in experiment [13], in experiment [14] and in experiment [15] was “inactive” each time. Besides, the Potency entry in experiment [16], in experiment [17], in experiment [19] and in experiment [20] was “inactive” each time. Besides, the result in [4] and in experiment [5] was inactive.

Turning to `CC(N)C(=O)OC(C)(C)Cc1ccc(Cl)cc1` (stereo not given), the Potency result in experiment [1], in experiment [2], in [3], in experiment [6], in experiment [7] and in experiment [8] was “inactive” each time. For the same compound, the Potency result in experiment [9], in [10], in [11], in experiment [13], in [14] and in experiment [15] was “inactive” each time. The Potency entry in [16], in experiment [17] and in experiment [20] was “inactive” each time. For the same compound, the outcome in [4] and in [5] was inactive.

For the compound `Clc1nnc(Cl)c2ccccc12`, the Potency entry in experiment [1], in [3], in experiment [6], in experiment [7], in experiment [8] and in experiment [9] was “inactive” throughout. For the same compound, the Potency entry in experiment [10], in experiment [11], in [13], in [14], in experiment [17] and in [19] was “inactive” throughout. In addition, the Potency entry in [20] is “inactive”. Further, the Potency in [2] was 6.08 µM (active). Also, the result in [4] and in [5] was inactive.

As for `CCCCCCCCCCCCSC`, the Potency result in experiment [1], in experiment [2], in experiment [3], in experiment [6], in experiment [7] and in [8] was “inactive” each time. In addition, the Potency result in experiment [9], in experiment [10], in experiment [11], in experiment [13], in [14] and in [15] was “inactive” throughout. The Potency entry in experiment [16], in experiment [17], in [19] and in experiment [20] was “inactive” in each case. For the same compound, the outcome in [4] and in experiment [5] was inactive.

Take `CCCCCCCC/C=C\CCCCCCCCCCCC(=O)O`: the Potency entry in experiment [1], in [2], in experiment [3], in [6], in [7] and in experiment [8] was “inactive” in each case. In addition, the Potency entry in [9], in [10], in [11], in [13], in [14] and in [15] was “inactive” throughout. Also, the Potency result in experiment [16], in experiment [17], in experiment [19] and in [20] was “inactive” throughout. Further, the outcome in [4] and in experiment [5] was inactive.

Turning to `COc1cc(C(=O)NCCCCCC(=O)O)cc(OC)c1OC`, the Potency entry in [1], in [2], in [3], in experiment [6], in experiment [7] and in experiment [8] was “inactive” throughout. In addition, the Potency entry in [9], in experiment [10], in experiment [11], in experiment [13], in experiment [14] and in [15] was “inactive” throughout. Also, the Potency result in experiment [16], in [17] and in [20] was “inactive” throughout. In addition, the outcome in experiment [4] and in experiment [5] was inactive.
